POLB inh – DNA polymerase beta (human) inhibition; P06746; Pol beta primer extension/strand displacement, fluorescence kinetic; Potency, µM (series often up to 114 µM), for the others: at the highest dose activity change, negative = inhibition, actives largely listed as inhibitors; 340,000 tested, 1.3% active; AID 485314; further: potency means the concentration at half of the fitted maximal effect; on the % scale 0 is the no-effect control and ±100 the full control effect
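Curves were derived by four-parameter Hill fits of normalized qHTS data. The kinetic fluorescent primer-extension read was taken at 0 and 10 min after 50 nM substrate, following a 15 min room-temperature preincubation of 10 nM enzyme with compounds.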
ALOX12 inh – blocks human arachidonate 12S-lipoxygenase | Potency, µM (highest dose often 108 µM), inactives show at the top dose activity change, negative = inhibition, hits mostly inhibitors | AID 1671190 | 580,000 tested, 1.1% active | P18054 | purified 12hLO, xylenol orange hydroperoxide absorbance; further: potency means the concentration at half of the fitted maximal effect; on the % scale 0 is the no-effect control and ±100 the full control effect
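Purified human 12hLO at 150 nM in 25 mM Hepes, 0.01% Triton X-100, pH 7.0, preincubated 15 min at room temperature with compound. Reaction started with 40 uM arachidonic acid, 30 min at room temperature. Hydroperoxide measured by Fe-xylenol orange, 573/405 nm absorbance ratio.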
Pol iota inh – inhibitors of human DNA polymerase iota; Pol iota fluorescent replication assay, 10 min; Potency, µM (doses to about 115 µM), for inactives: top-dose activity, negative = inhibition, hits mostly inhibitors; 390,000 tested, 1% active; further: potency means the concentration at half of the fitted maximal effect
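Fluorescent replication assay read twice, at 0 min and 10 min after adding 50 nM (final) substrate. Enzyme (10 nM) and compounds were first incubated 15 min at room temperature; enzyme-free buffer wells were negative controls.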
Pol eta inh-1 – inhibitors of human DNA polymerase eta. 390,000 tested, 1.2% active. AID 588591. Potency, µM (highest dose often 114 µM), inactives show at the top dose activity change, negative = inhibition, usual class: inhibitors. recombinant Pol eta, fluorescent DNA replication assay; further: potency means the concentration at half of the fitted maximal effect; on the % scale 0 is the no-effect control and ±100 the full control effect
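Pol eta (10 nM) was preincubated with compounds for 15 min at room temperature, after which fluorescent replication substrate (50 nM final) was added to start the reaction. Fluorescence was read kinetically at 0 and 10 min.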
PI5P4Ka inh – PI5P4K alpha (human) kinase inhibition; 330,000 tested, 1.2% active; PI5P4Kalpha enzyme, ADP-Glo luminescence, 60 min; hits give low values; AID 652105; max response, %; active means max response of -50% or lower; inconclusive means between -30% and -50%; inactive means -30% or higher; further: value at the top dose of about 77 µM; on the % scale 0 is the no-effect control and ±100 the full control effect
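Compounds were pin-transferred onto PI5P4Kalpha and substrate in HEPES pH 7.4 buffer with EGTA, CHAPS and 5% DMSO. ATP (5 microM final) started the reaction, which ran 60 minutes at room temperature before ADP-Glo detection.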
Pol kappa inh-1 – blocks human DNA polymerase kappa activity | Q9UBT6 | purified Pol kappa, fluorescent DNA synthesis assay, 10 min | Potency, µM (series often up to 107 µM), for inactives: at the top dose activity, negative = inhibition, hits mostly inhibitors | 400,000 tested, 0.53% active | AID 588579; further: potency means the concentration at half of the fitted maximal effect; on the % scale 0 is the no-effect control and ±100 the full control effect
Target sequence (Q9UBT6 whole entry, looked up): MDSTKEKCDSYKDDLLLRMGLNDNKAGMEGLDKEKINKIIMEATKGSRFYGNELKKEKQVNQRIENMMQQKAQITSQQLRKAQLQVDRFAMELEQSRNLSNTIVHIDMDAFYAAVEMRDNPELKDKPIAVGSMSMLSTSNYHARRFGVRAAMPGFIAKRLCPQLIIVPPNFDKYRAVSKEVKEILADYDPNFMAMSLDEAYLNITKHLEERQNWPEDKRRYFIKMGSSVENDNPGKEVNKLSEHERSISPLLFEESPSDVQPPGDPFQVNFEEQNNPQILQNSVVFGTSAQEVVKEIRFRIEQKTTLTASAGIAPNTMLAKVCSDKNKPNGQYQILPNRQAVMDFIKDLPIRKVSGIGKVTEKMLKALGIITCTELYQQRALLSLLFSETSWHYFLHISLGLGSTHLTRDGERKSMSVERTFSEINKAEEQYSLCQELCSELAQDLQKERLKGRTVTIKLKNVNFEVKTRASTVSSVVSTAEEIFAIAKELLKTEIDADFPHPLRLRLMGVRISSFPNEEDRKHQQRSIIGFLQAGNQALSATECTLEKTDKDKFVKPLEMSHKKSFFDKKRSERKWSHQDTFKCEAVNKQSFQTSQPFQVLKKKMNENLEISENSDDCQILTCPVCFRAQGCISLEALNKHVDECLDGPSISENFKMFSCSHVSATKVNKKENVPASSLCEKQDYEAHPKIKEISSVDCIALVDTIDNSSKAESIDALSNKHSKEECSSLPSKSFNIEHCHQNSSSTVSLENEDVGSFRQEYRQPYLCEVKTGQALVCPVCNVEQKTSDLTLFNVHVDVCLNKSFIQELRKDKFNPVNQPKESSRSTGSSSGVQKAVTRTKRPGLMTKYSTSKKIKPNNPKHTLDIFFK
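10 nM Pol kappa was preincubated with compounds for 15 min at room temperature. Reaction started with 50 nM (final) substrate. Fluorescence read kinetically at 0 and 10 min.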
PGK validate – blocks T. brucei phosphoglycerate kinase | shares compounds with Pol kappa inh-1 | TbPGK coupled GAPDH assay, Kinase-Glo luminescence | Potency, µM (series often up to 57.5 µM), inactives show at the top dose activity change, negative = inhibition, usual class: inhibitors | 500 tested, 79% active; further: potency means the concentration at half of the fitted maximal effect; on the % scale 0 is the no-effect control and ±100 the full control effect; nearly all actives have a fitted effect of over 65% in size
Pol iota confirm – Inhibitors of human DNA polymerase iota, confirmation | shares compounds with Pol kappa inh-1 | Pol iota primer extension, TAMRA/BHQ fluorescence | Potency, µM, hits mostly inhibitors | 1,500 tested, 77% active | AID 720496; further: potency means the concentration at half of the fitted maximal effect
Pol kappa inh-2 – confirmation of human DNA polymerase kappa inhibitors; shares compounds with Pol eta inh-1; purified Pol-kappa, fluorescent strand-displacement substrate; Potency, µM, most hits filed as inhibitors; 920 tested, 76% active; AID 720501; further: potency means the concentration at half of the fitted maximal effect
Pol eta inh-2 – confirmation of human DNA polymerase eta inhibitors; shares compounds with Pol eta inh-1; Pol eta primer extension, TAMRA/BHQ fluorescence, 10 min; Potency, µM, hits mostly inhibitors; 2,600 tested, 64% active; AID 720502; further: potency means the concentration at half of the fitted maximal effect
* marks the source's active call; other numbers are inactive results; ? = inconclusive; . = no result shown; [ ] = another dose, or the depositor's remark. Hits are enriched below; roughly 2.9% of the tested compounds scored in any of these assays. Unless noted, the call rests on the fitted dose curve; in most records, active means well fitted curve in the direction sought with a large enough effect; inconclusive means small, poorly fitted or top-dose-only effect, or another doubt; inactive means no such curve, though single readings can be large; an effect the other way counts as inactive or inconclusive.

SMILES	POLB inh	ALOX12 inh	Pol iota inh	Pol eta inh-1	PI5P4Ka inh	Pol kappa inh-1	Pol iota confirm	Pol eta inh-2	others
O=C(N/N=C1\CCCc2oc(C(=O)O)cc21)c1ccccc1	9.0%	8.9%	-6.1%	3.0%	-1.7	-11.3%	.	.
Cc1nnc(NC(=O)NCC(C)(C)N2CCCC(C)C2)s1 (centres undefined)	.	-19.8%	.	.	.	.	.	.
CCCc1nc2sc3ccccc3c(=O)c2c(=O)n1Cc1ccccc1	.	23.8%	28.9%	-20.7%	-10.1	4.9%	.	.
O=C(COC(=O)c1ccc(F)cc1Cl)NCc1ccco1	.	?	22.4µM*	39.8µM*	-26.4	?	59.7*	?
CC(C)C(NCC(N)=O)c1cccs1 (centres undefined)	.	21.9%	.	.	.	.	.	.
Cc1ccc(NC(=O)Nc2nnc(C3CCCC3)s2)cc1	.	1.3%	.	.	.	.	.	.
COC(=O)c1ccc(NC(=O)C(NC(=O)c2ccc(OC)cc2)C(C)C)c(C)c1 (centres undefined)	.	-29.1%	.	.	.	.	.	.
Cc1noc(C)c1-c1cc2cc(CO)oc2c(NC2CCN(C)CC2)n1	.	-6.7%[176 µM]	.	.	.	.	.	.
CCCCN(C(=O)c1cc(-c2ccc(F)cc2)nc2ccccc12)c1c(N)n(CCCC)c(=O)[nH]c1=O	.	-3.5%	25.4%	-2.7%	-3.8	-17.3%	.	.
CC(=O)Nc1cc(C(=O)CSc2nnc(C3CC3)n2C2CC2)ccc1O	.	-28.3%	8.91µM*	11.2µM*	-71.7*	35.5µM*	?	75.7*
Cc1cccc(N=C2NC(=O)/C(=C/C=C/c3ccco3)S2)c1C	2.51µM*	10µM*	3.55µM*	1.78µM*	-79.8*	14.1µM*	67*	26.9*
O=C(N[C@@H]1CN(Cc2cccc(F)c2)C[C@H]1CO)c1ccccc1	.	-6.0%	.	.	.	.	.	.
Cc1ccnc2nc(C(=O)Nc3nnc(-c4ccc(Cl)cc4)o3)nn12	?	?	?	?	0.4	?	42.3*	?
COc1ccccc1NC(=O)NCCn1c(C(F)(F)F)nc2ccccc21	.	-45.0%	.	.	.	.	.	.
O=C(/C=C/c1ccco1)c1cccnc1	-25.4%	?	?	14.1µM*	-26.6	?	67*	30.1*
O=C1C=CC(=O)c2c(O)c(N3CCN(CCOCCO)CC3)c(Br)c(O)c21	.	?	?	0.794µM*	-54.7*	28.2µM*	2.12*	7.57*	Pol kappa inh-2=2.99*
O=C1NC(=Nc2ccccc2)S/C1=C\C=C\c1ccco1	2.51µM*	50.1µM*	11.2µM*	10µM*	-94.5*	20µM*	37.7*	26.9*
O=C(CCc1nc2ccccc2[nH]1)N1CCN(C(=O)c2ccco2)CC1	-0.5%	482.0%	0.7%	-15.3%	0.9	12.9%	.	.
O=C1C=C(O)c2c(O)cc(O)c(O)c2C1=O	.	?	3.55µM*	1.58µM*	-68.2*	2µM*	3.77*	21.3*	PGK validate=8.19µM*
O=C(O)CC(C(=O)O)N1C(=O)/C(=C/C=C/c2ccco2)SC1=S (centres undefined)	0.794µM*	?	1.58µM*	0.891µM*	-54.7*	-96.4%	5.32*	3.01*	PGK validate=2.91µM*
C/C(N)=C(/C#N)C(=O)CSc1nnc(Nc2ccccc2)s1	9.3%	9.1%	23.4%	-2.0%	-11.9	-5.8%	.	.
CCOC(=O)C1=C(C)N=c2s/c(=C/c3ccc(OCC(=O)O)cc3)c(=O)n2C1c1ccc(OC)cc1OC (centres undefined)	-5.3%	0.0%	?	28.2µM*	-10.1	?	33.6*	67.5*	Pol kappa inh-2=29.9*
C/C(N)=C(/C#N)C(=O)CSc1nnc(NC(C)C)s1	-28.3%	-25.1%	?	28.2µM*	.	?	67*	67.5*
CC(=O)c1cccc(NC(=O)CN2C(=O)c3ccccc3C2=O)c1	18.1%	10.1%	63.0%	-16.3%	-3.0	-15.2%	.	.
N#CCC(=O)Nc1ccc(C(=O)OCC(=O)N2CCN(C(=O)c3ccco3)CC2)cc1	.	-22.7%	44.7µM*	?	-21.9	44.7µM*	?	?
SMILES	POLB inh	ALOX12 inh	Pol iota inh	Pol eta inh-1	PI5P4Ka inh	Pol kappa inh-1	Pol iota confirm	Pol eta inh-2	others
Cc1ccc(/C=C/C(=O)NCc2ccccn2)o1	17.8µM*	-1.2%	15.8µM*	3.16µM*	-63.6*	44.7µM*	18.9*	26.9*	Pol kappa inh-2=15*
O=C(NN1C(=O)/C(=C/C=C/c2ccco2)SC1=S)c1ccccc1O	1.12µM*	12.6µM*	1.26µM*	1.12µM*	-78.5*	3.98µM*	2.67*	3.38*	PGK validate=9.19µM*
O=C(C1CCCN(Cc2ccccc2F)C1)N1CCc2ccccc2C1 (centres undefined)	4.3%	0.0%	62.2%	-1.3%	-3.3	-10.2%	.	.
N#CNC(=O)c1ccc(-n2cccc2/C=C2\NC(=O)N(CC(=O)Nc3ccc(F)cc3)C2=O)cc1	.	.	.	.	.	.	26.7*	47.8*
Cn1c(=O)c2c(ncn2CC(=O)c2ccc(C(C)(C)C)cc2)n(C)c1=O	.	-3.9%	.	.	.	.	.	.
COc1ccc(SC(C)C(=O)NCc2ccnc(N3CCOCC3)c2)cc1 (centres undefined)	.	-18.7%	.	.	.	.	.	.
N#C/C(=C\c1ccc(OCc2ccc(Cl)cc2)cc1)C(=O)Nc1cccc(C(=O)O)c1	31.6µM*	-26.9%	?	?	-1.9	-8.4%	42.3*	75.7*
COc1ccc(NC(=O)CSc2nnc(-c3ccco3)n2C)cc1	8.4%	-21.4%	15.9%	-11.2%	-1.4	-24.7%	.	.
O=C(O)Cc1ccc(N=Nc2c(O)c(C(=O)O)cc3ccccc23)cc1	31.6µM*	?	7.94µM*	7.08µM*	-73.4*	?	21.2*	21.3*

Compound activity deposited in PubChem by National Center for Advancing Translational Sciences (NCATS).
